PfHsp90 yeast 2: reduces growth (ATP signal) of yeast expressing P. falciparum Hsp90; S. cerevisiae expressing PfHsp90, BacTiter-Glo ATP, 48 h; yeast lacking PDR1 and PDR3 efflux regulators; inhibition, % at 9.4 µM; hit rate 0.32% among 310,000;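 active = every replicate shows inhibition above about 80%, whatever the replicate mean, limit read from the data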;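 also: 0% = DMSO neutral controls and 100% = 20 µM radicicol positive controls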
tim23-1 inh: tim23-1 yeast growth inhibition. S. cerevisiae tim23-1 growth, BacTiter-Glo luminescence, 24 h. hit rate 1.3% among 330,000. AID 463212. inhibition, % at 20 µM;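 active = growth inhibition of the mutant yeast at or above 50%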;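 also: temperature-sensitive mutant grown at 25 °C; plate controls were DMSO-treated mutant yeast for no effect and medium wells lacking yeast for full effect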
TIM10 inh: TIM10 yeast growth inhibition. inhibition, % at 10 µM. hit rate 1.4% among 330,000. S. cerevisiae TIM10 strain growth, BacTiter-Glo luminescence, 24 h;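 active = inhibition of 40% or more at the single tested concentration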;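 also: wild-type TIM10 isogenic control strain grown at permissive 25 °C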
tim10-1 inh: growth inhibitors of tim10-1 mutant yeast; S. cerevisiae tim10-1 ts strain growth, BacTiter-Glo, 24 h; inhibition, % at 20 µM; hit rate 2.2% among 330,000;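 active = inhibition of at least 40%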;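 also: mutant grown at 25 °C; 0% = DMSO wells with yeast and 100% = wells holding no yeast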
SUMO Mot1 rescue: blocks SUMOylation pathway, rescuing yeast Mot1-301 growth; growth rescue, % at 18.8 µM; S. cerevisiae Mot1-301 growth rescue, ATP luminescence, 38.5C; percent above DMSO median, 100 means doubled; hit rate 1% among 320,000; AID 2716;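 active = every valid replicate shows activation above 250% relative to neutral control wells; inactive = the rest, any valid replicate at or below 250%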;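 also: OY570 slx delta 5 strain wells were the positive control but not used for scaling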
tim10-1 conf: tim10-1 yeast growth inhibition, confirmed | shares compounds with tim10-1 inh | S. cerevisiae tim10-1 ts strain growth, BacTiter-Glo, 24 h | inhibition, % at 20 µM | hit rate 56% among 7,400 | AID 463213;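 active = inhibition of yeast growth at or above a set limit in either of two repeat tests at 20 µM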;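 also: tim10-1 mutant grown at permissive 25 °C to find synthetic lethal compounds; 0% = DMSO yeast wells and 100% = medium wells without yeast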
TIM10 conf: TIM10 yeast growth inhibition, confirmed. shares compounds with TIM10 inh. S. cerevisiae tim10 strain growth, BacTiter-Glo luminescence, 24 h. inhibition, % at 10 µM. hit rate 63% among 4,600. AID 463215;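 active = inhibition of yeast growth at or above a set limit in either of two replicates at 10 µM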;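 also: this counterscreen used the strain with wild-type TIM10; 0% = yeast with DMSO and 100% = medium wells lacking yeast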
tim23-1 confirm: tim23-1 yeast growth inhibition, confirmed | S. cerevisiae tim23-1 growth, BacTiter-Glo luminescence, 24 h | shares compounds with tim23-1 inh | hit rate 83% among 4,400 | AID 463218 | inhibition, % at 20 µM;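 active = inhibition above about 39% in either of two replicate wells at 20 µM, limit read from the data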;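 also: temperature-sensitive tim23-1 mutant grown at 25 °C; 0% = DMSO wells with yeast and 100% = medium wells without yeast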
* marks the source's active call; other numbers are inactive results. Compounds with a hit are over-represented: about 4.4% of the library has one in this group of screens.

`CC1CCN(c2cc(N)c(Cl)cc2[N+](=O)[O-])CC1` gave PfHsp90 yeast 2 3, tim23-1 inh 72*, TIM10 inh 41*, tim10-1 inh 52*, SUMO Mot1 rescue 14, tim10-1 conf 37*, TIM10 conf -12 and tim23-1 confirm 65*.
Screening Cc1ccc(S(=O)(=O)NCCC(=O)NCC(c2cccs2)N2CCOCC2)cc1 (centres undefined) returned PfHsp90 yeast 2 1, tim23-1 inh 3, TIM10 inh -3, tim10-1 inh -3 and SUMO Mot1 rescue 19.
Screening Cc1ccc(C(=O)N/N=C\c2ccc([N+](=O)[O-])s2)cn1 returned PfHsp90 yeast 2 -17, tim23-1 inh 56*, TIM10 inh 40*, tim10-1 inh 49*, SUMO Mot1 rescue 204, tim10-1 conf 42*, TIM10 conf -32 and tim23-1 confirm 58*.
Nc1cc(-c2ccc(OC(F)(F)F)cc2)nn1-c1ccc(Cl)c(Cl)c1 was read as tim23-1 inh 57*, TIM10 inh 9, tim10-1 inh 46*, SUMO Mot1 rescue 22, tim10-1 conf 62* and tim23-1 confirm 61*.
`Cc1ccc(C(=O)O/N=C2\CC3CCC2(C)C3(C)C)cc1` (centres undefined) gave PfHsp90 yeast 2 -26, tim23-1 inh 66*, TIM10 inh 76*, tim10-1 inh 67*, SUMO Mot1 rescue 15, tim10-1 conf 67*, TIM10 conf 75* and tim23-1 confirm 68*.
Screening COc1ccc(CCNC(=O)c2c(O)c3cccc4c3n(c2=O)CC4)cc1OC returned PfHsp90 yeast 2 11, tim23-1 inh 53*, TIM10 inh 57*, tim10-1 inh 43*, SUMO Mot1 rescue -5, tim10-1 conf -36, TIM10 conf 30* and tim23-1 confirm 45*.
Screening CCOc1cc(/C=N/NC(=O)c2nn(C)cc2Br)ccc1OCc1ccccc1 returned PfHsp90 yeast 2 -23, tim23-1 inh 10, TIM10 inh 9, tim10-1 inh 8 and SUMO Mot1 rescue -1.
`CCOC(=O)c1cc(CC)sc1NC(=O)c1cc(OCC)c(OCC)c(OCC)c1` gave tim23-1 inh -5, TIM10 inh 12, tim10-1 inh 18 and SUMO Mot1 rescue 12.
`CCC(=O)NC(c1cc(Cl)c2cccnc2c1O)C1CC1` (centres undefined) gave PfHsp90 yeast 2 4, tim23-1 inh 58*, TIM10 inh 10, tim10-1 inh 40*, SUMO Mot1 rescue 9, tim10-1 conf 19 and tim23-1 confirm 58*.
Screening Cc1sc(NC(=O)CCl)c(C(=O)c2ccccc2)c1C returned PfHsp90 yeast 2 -2, tim23-1 inh 52*, TIM10 inh 46*, tim10-1 inh 43*, SUMO Mot1 rescue 347, tim10-1 conf 39*, TIM10 conf 9 and tim23-1 confirm 38*.
Cc1cc(Br)cc(Cl)c1OCC(=O)N1CCN(C(=O)c2ccco2)CC1 was read as PfHsp90 yeast 2 -27, tim23-1 inh 21, TIM10 inh 2, tim10-1 inh 6 and SUMO Mot1 rescue 43.
CC(C)Sc1nc(N)nc(-c2cccs2)c1C#N was read as PfHsp90 yeast 2 -194, tim23-1 inh 65*, TIM10 inh 24, tim10-1 inh 48*, SUMO Mot1 rescue 14, tim10-1 conf 29 and tim23-1 confirm 19.
COc1ccc(/C=C/C=C2\N=C(SC)SC2=O)cc1 was read as PfHsp90 yeast 2 14, tim23-1 inh 72*, TIM10 inh 57*, tim10-1 inh 51*, SUMO Mot1 rescue -1, tim10-1 conf 38*, TIM10 conf -2 and tim23-1 confirm 22.
Screening Cc1ccc(Nc2nc3ccc(Cl)cc3n3cnnc23)cc1F returned PfHsp90 yeast 2 16, tim23-1 inh 51*, TIM10 inh 13, tim10-1 inh 63*, SUMO Mot1 rescue 17, tim10-1 conf 20 and tim23-1 confirm 20.
Screening COc1ccccc1N(C(=O)c1ccco1)C(C(=O)NC1CCCC1)c1ccncc1 (centres undefined) returned PfHsp90 yeast 2 -71, tim23-1 inh 19, TIM10 inh -2, tim10-1 inh 6 and SUMO Mot1 rescue -4.
For O=[N+]([O-])c1cc(/C=N/Nc2nc(N3CCCCC3)nc(N3CCCCC3)n2)ccc1O the results were PfHsp90 yeast 2 1, tim23-1 inh 50*, TIM10 inh 52*, tim10-1 inh 49*, SUMO Mot1 rescue -13, tim10-1 conf 39*, TIM10 conf -5 and tim23-1 confirm 52*.
COc1ccc(/C=[N+](\[O-])C2N(c3ccccc3)C(=S)SC2(C)C)cc1OC (centres undefined) was read as PfHsp90 yeast 2 18, tim23-1 inh 4, TIM10 inh -8, tim10-1 inh -1 and SUMO Mot1 rescue -22.
For O=C(NCCCc1ccccc1)Nc1cccc(Cl)c1 the results were PfHsp90 yeast 2 6, tim23-1 inh 57*, TIM10 inh 46*, tim10-1 inh 44*, SUMO Mot1 rescue 6, tim10-1 conf 24, TIM10 conf -11 and tim23-1 confirm 66*.
S=c1[nH]nc(-c2cccc(Cl)c2)n1Cc1ccccc1 was read as PfHsp90 yeast 2 -7, tim23-1 inh 40, TIM10 inh 37, tim10-1 inh 32 and SUMO Mot1 rescue -5.
Screening Cc1nn(-c2ccccc2)c2[nH]c(=O)c(CNCC3CCCO3)cc12 (centres undefined) returned PfHsp90 yeast 2 -11, tim23-1 inh -5, TIM10 inh 6, tim10-1 inh 9 and SUMO Mot1 rescue -5.
c1ccc(-c2cnnc(-c3ccccn3)n2)cc1 was read as PfHsp90 yeast 2 10, tim23-1 inh -5, TIM10 inh -35, tim10-1 inh -23 and SUMO Mot1 rescue 2.
For Cc1cc(NC(=O)Nc2cccc(Cl)c2)n(-c2ccccn2)n1 the results were PfHsp90 yeast 2 -3, tim23-1 inh 70*, TIM10 inh 29, tim10-1 inh 54*, SUMO Mot1 rescue -2, tim10-1 conf 41* and tim23-1 confirm 76*.
CC1(C)C(=O)C2(CCCCC2)C(=O)OC1c1ccc(O)cc1 (centres undefined) was read as PfHsp90 yeast 2 19, tim23-1 inh 49, TIM10 inh 44*, tim10-1 inh 46*, SUMO Mot1 rescue 31, tim10-1 conf 38* and TIM10 conf 42*.
O=C(NCc1ccccc1)C(c1ccccc1F)N(C(=O)c1csnn1)C1CCCC1 (centres undefined) was read as PfHsp90 yeast 2 5, tim23-1 inh 23, TIM10 inh 8, tim10-1 inh 29 and SUMO Mot1 rescue 108.

Screens: PubChem BioAssay, several laboratories
